Results: PubChem BioAssay (NCATS)
Results filed as inconclusive are left out. Activity calls are given as the source filed them. The call rests on the fitted dose curve; in most records, active means well fitted inhibition curve with a large enough effect; inconclusive means small, poorly fitted or top-dose-only effect; inactive means flat fitted curve, though single readings scatter.

Columns and labels:
Assay in all cases: qHTS profiling for inhibitors of Plasmodium falciparum proliferation (AID 504749); further: nearly all actives have a fitted effect of over 60% in size
Conditions in all cases: P. falciparum in erythrocytes, SYBR Green DNA, 72 h; series mostly up to 28.7 µM
CP194 = system: CP194
In short: (§1)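 Three-day growth assay of blood-stage parasites in erythrocytes (0.3% parasitemia, 2.5% hematocrit) at 37 C, 5% CO2, quantified by SYBR Green DNA staining after overnight detergent lysis.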

CP201 = system: CP201
In short: as §1

CP203 = system: CP203
In short: as §1

CP211 = system: CP211
In short: as §1

CP215 = system: CP215
In short: as §1

CP217 = system: CP217
In short: as §1

CP237 = system: CP237
In short: as §1

CP238 = system: CP238
In short: as §1

CP250 = system: CP250
In short: as §1

CP252 = system: CP252
In short: as §1

CP256 = system: CP256
In short: as §1

CP260 = system: CP260
In short: as §1

CP262 = system: CP262
In short: as §1

CP265 = system: CP265
In short: as §1

CP266 = system: CP266
In short: as §1

CP268 = system: CP268
In short: as §1

CP269 = system: CP269
In short: as §1

CP286 = system: CP286
In short: as §1

CP291 = system: CP291
In short: as §1

CP247 = system: CP247
In short: as §1

Measured: Potency
Potency means the concentration at half of the fitted maximal effect.

Cc1cc2nc3c(=O)[nH]c(=O)nc-3n(C[C@H](O)[C@H](O)[C@H](O)COP(=O)(O)OP(=O)(O)OC[C@H]3O[C@@H](n4cnc5c(N)ncnc54)[C@H](O)[C@@H]3O)c2cc1C
not listed: CP247
inactive: all other assays above

O=[N+]([O-])c1c(Cl)cccc1-c1c[nH]cc1Cl
not listed: CP260
inactive: all other assays above

CCC(C(=O)NC(N)=O)c1ccccc1 (centres undefined)
not listed: CP260
inactive: all other assays above

CC(=O)NCCCS(=O)(=O)O
not listed: CP260
inactive: all other assays above

COc1ccc(/C=C/C(=O)OCCC(C)C)cc1
not listed: CP250
inactive: all other assays above

O=c1[nH]c(=O)n([C@H]2C[C@H](O)[C@@H](CO)O2)cc1/C=C/Br
not listed: CP260
inactive: all other assays above

CCOC(=S)SSC(=S)OCC
not listed: CP247
inactive: all other assays above

CCN(CC)CCCC(C)Nc1cc(/C=C/c2ccccc2Cl)nc2cc(Cl)ccc12 (centres undefined)
active: CP194 12 µM | CP201 4.78 µM | CP203 10.7 µM | CP211 15.1 µM | CP215 13.5 µM | CP217 3.16 µM | CP237 1.78 µM | CP238 4.47 µM | CP247 3.55 µM | CP250 1.26 µM | CP256 3.55 µM | CP260 2 µM | CP265 2.82 µM | CP268 4.26 µM | CP269 3.38 µM | CP286 1.12 µM | CP291 2.13 µM

CO/N=C(\C(=O)N[C@@H]1C(=O)N2C(C(=O)[O-])=C(C[n+]3cccc4c3CCC4)CS[C@H]12)c1csc(N)n1
not listed: CP260 | CP268
inactive: all other assays above

Cc1cc(-c2ccc(N=Nc3ccc4c(S(=O)(=O)O)cc(S(=O)(=O)O)c(N)c4c3O)c(C)c2)ccc1N=Nc1ccc2c(S(=O)(=O)O)cc(S(=O)(=O)O)c(N)c2c1O
not listed: CP260
inactive: all other assays above

CCOC(=O)Cc1ccc(-c2ccccc2)cc1
active: CP265 0.0006 µM
not listed: CP252 | CP256
inactive: all other assays above

NC(=O)C1c2ccccc2CCc2ccccc21
not listed: CP247
inactive: all other assays above

CCN(CC)CCC(=O)N1c2ccccc2Sc2ccc(C(F)(F)F)cc21
not listed: CP256 | CP291 | CP247
inactive: all other assays above

OCCCNc1ccccc1
not listed: CP266 | CP247
inactive: all other assays above
